Article PMC5540273 (PLoS ONE, 2017)

Assays:
Settings in all cases: concentration: 1 μM, replicates: in singlicate; n = 1
PLK2 = system: PLK2
PLK3 = system: PLK3
PLK4 = system: PLK4
PRKCD = system: PRKCD
PRKCE = system: PRKCE
PRKCH = system: PRKCH
PRKCI = system: PRKCI
PRKCQ = system: PRKCQ
PRKD1 = system: PRKD1
PRKD2 = system: PRKD2
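Note: KINOMEscan kinase panel screen.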

Row | Compound | %Inh (PLK2) [%] | %Inh (PLK3) [%] | %Inh (PLK4) [%] | %Inh (PRKCD) [%] | %Inh (PRKCE) [%] | %Inh (PRKCH) [%] | %Inh (PRKCI) [%] | %Inh (PRKCQ) [%] | %Inh (PRKD1) [%] | %Inh (PRKD2) [%]
1 | CCNc1nccc(-c2c(-c3ccc(F)cc3)ncn2C2CCN(C)CC2)n1 | 0 | 0 | 0 | 6 | 31 | 0 | 0 | 0 | 40 | 0
2 | COc1cc(Nc2nccc(N3CCC(NC(=O)Nc4ccc5c(c4)OCO5)C3)n2)cc(OC)c1OC (centres unmarked) [GSK1379766] | 0 | 2 | 48 | 0 | 8 | 0 | 11 | 0 | 0 | 0
3 | COc1cc(Nc2nccc(N3CCC(NS(=O)(=O)c4ccc(NC(C)=O)cc4)CC3)n2)cc(OC)c1OC [GSK1379825] | 0 | 29 | 27 | 0 | 14 | 35 | 19 | 26 | 0 | 0
4 | COC(=O)Nc1nc2cc(Oc3ccc(NC(=O)Nc4cccc(SC)c4)cc3)ccc2[nH]1.Cl [GW697999] | 0 | 0 | 0 | 1 | 11 | 4 | 0 | 0 | 3 | 10
5 | CC(=O)Nc1cn2nc(Oc3cccc(NC(=O)c4cccc(C(F)(F)F)c4)c3)ccc2n1 | 0 | 0 | 0 | 0 | 0 | 0 | 0 | 0 | 18 | 17
6 | Cc1cc(-c2c(-c3ccc(F)cc3)ncn2CCCN2CCOCC2)nc(N)n1 [SB-222517] | 11 | 25 | 15 | 28 | 0 | 0 | 27 | 0 | 0 | 0
7 | COC(=O)Nc1nc2ccc(Oc3ccc(NC(=O)Nc4cc(C(F)(F)F)ccc4F)cc3)cc2[nH]1.Cl [GW654607] | 0 | 0 | 0 | 4 | 12 | 8 | 21 | 16 | 28 | 3
8 | COc1cccc(CC(=O)N2CCc3cc(-c4cn(C)c5ncnc(N)c45)ccc32)c1 [GSK2608899] | 0 | 0 | 4 | 17 | 1 | 10 | 31 | 0 | 18 | 1
9 | Cc1ccccc1CC(=O)N1CCc2cc(-c3cn(C)c4ncnc(N)c34)ccc21 [GSK2603346] | 2 | 0 | 0 | 0 | 0 | 51 | 22 | 35 | 18 | 0
10 | Cc1cccc(Nc2nc(NCCN)ncc2C(N)=O)c1 [GSK1292139] | 0 | 0 | 10 | 26 | 44 | 22 | 2 | 7 | 85 | 87
11 | Cc1cc(-c2ccnc(Nc3cccc(C#N)c3)n2)cc(C)c1O [GSK1440913] | 0 | 0 | 15 | 0 | 6 | 5 | 5 | 12 | 0 | 0
12 | N#Cc1cnc2cc(-c3cnc(CNCCN4CCOCC4)s3)ccc2c1Nc1ccc(Oc2ccccc2)cc1 [GW664114] | 0 | 0 | 2 | 0 | 0 | 96.3 | 5 | 0 | 0 | 18
13 | Cc1cccc(Nc2nc(N[C@H]3CCCC[C@H]3N)ncc2C(N)=O)c1.Cl [GSK986310] | 0 | 0 | 16 | 53 | 56 | 43 | 28 | 53 | 50 | 56
14 | Cl.Cl.NCC(NC(=O)c1cc(-c2cccnc2)c(-c2ccnc3[nH]ccc23)s1)c1ccccc1 (centres unmarked) [GSK1323434] | 35 | 0 | 0 | 95.4 | 82 | 88 | 47 | 75 | 1 | 12
15 | COc1ccc(NC(=O)c2ccoc2)cc1-c1ccc(C(=O)NCC2CC2)cc1 [GW810437] | 34 | 28 | 8 | 9 | 41 | 0 | 6 | 0 | 0 | 0
16 | CS(=O)(=O)c1cccc(CNc2nc(Nc3ccc4c(c3)CCC(=O)N4)ncc2C(F)(F)F)c1 | 29 | 31 | 51 | 4 | 0 | 0 | 13 | 0 | 0 | 0

Row | Compound | %Inh (PLK2) [%] | %Inh (PLK3) [%] | %Inh (PLK4) [%] | %Inh (PRKCD) [%] | %Inh (PRKCE) [%] | %Inh (PRKCH) [%] | %Inh (PRKCI) [%] | %Inh (PRKCQ) [%] | %Inh (PRKD1) [%] | %Inh (PRKD2) [%]
17 | CCn1cnc2c(NCc3ccccc3)ncnc21 [SKF-96418] | 25 | 34 | 1 | 3 | 29 | 0 | 0 | 0 | 0 | 0
18 | CSc1ccc(NC2=C(c3ccc(Cl)cc3)C(=O)NC2=O)cc1 [SB-317658] | 6 | 0 | 30 | 4 | 0 | 2 | 8 | 0 | 17 | 0
19 | Cn1cc(-c2ccc3c(c2)CCN3C(=O)Cc2cc(F)cc(F)c2F)c2c(N)ncnc21 [GSK2634140] | 0 | 0 | 0 | 0 | 0 | 17 | 0 | 20 | 100 | 0
20 | COc1ccc(C)c(Nc2ccnc(Nc3ccc(-c4cnc[nH]4)cc3)n2)c1.Cl [GW784041] | 0 | 0 | 15 | 30 | 12 | 0 | 25 | 0 | 16 | 12
21 | COc1cccc(C2=C(Nc3cccc(O)c3)C(=O)NC2=O)c1 [SB-390771] | 0 | 0 | 15 | 20 | 27 | 19 | 16 | 98.4 | 0 | 0
22 | COc1ccc(C2=C(Nc3cccc(O)c3)C(=O)NC2=O)cc1 [SB-390766] | 0 | 0 | 13 | 0 | 49 | 0 | 18 | 0 | 0 | 4
23 | COc1cccc(-c2nc(-c3ccccc3)[nH]c2-c2ccncc2)c1 [SB-610250] | 0 | 0 | 0 | 0 | 7 | 0 | 25 | 0 | 14 | 0
24 | CC(C)(C)c1ccc(C(=O)Nc2cn3cc(-n4ccnc4)ccc3n2)cc1 | 24 | 10 | 0 | 7 | 15 | 0 | 10 | 23 | 0 | 12
25 | Fc1cc(Cl)ccc1Nc1ccnc2cc(-c3ccc(CN4CCOCC4)o3)ccc12 [GW560109] | 0 | 0 | 81 | 0 | 5 | 3 | 22 | 31 | 0 | 2
26 | Cc1ccc(O)cc1Nc1ccnc2cc(-c3ccc(CN4CCCCC4)o3)ccc12 [GW557777] | 13 | 0 | 0 | 0 | 0 | 0 | 0 | 0 | 96.5 | 97.8
27 | Cl.O=C(Nc1ccc(Oc2ccc3[nH]c(NC(=O)c4ccco4)nc3c2)cc1)Nc1cc(C(F)(F)F)ccc1F [GW683134] | 0 | 0 | 0 | 4 | 0 | 0 | 0 | 9 | 0 | 0
28 | COC(=O)Nc1nc2ccc(Oc3ccc(CC(=O)Nc4cc(C(F)(F)F)ccc4F)cc3)cc2[nH]1 [GW680903] | 0 | 0 | 0 | 0 | 9 | 0 | 17 | 0 | 0 | 0
29 | Cl.Cl.NC(CNC(=O)c1cc(Br)c(-c2ccnc3[nH]ccc23)s1)c1ccccc1 (centres unmarked) [GSK1322949] | 74 | 48 | 41 | 76 | 93.1 | 92.6 | 36 | 74 | 0 | 24
30 | CCn1c(-c2nonc2N)nc2c(-c3ccccc3)ncc(OCCCN)c21.O=C(O)C(F)(F)F.O=C(O)C(F)(F)F [GSK260205] | 0 | 0 | 0 | 97.9 | 97.3 | 95.6 | 69 | 93 | 91.2 | 93.6
31 | CN(c1ccc(F)c(NC(=O)c2cccc(OC(C)(C)C#N)c2Cl)c1)c1ccc2nc(NC(=O)C3CC3)sc2n1 | 0 | 0 | 0 | 0 | 0 | 16 | 4 | 5 | 0 | 3
32 | Cc1nn2c(=O)cc(N3CCO[C@H](C)C3)nc2n1Cc1cccc(Cl)c1Cl [GSK2373693] | 0 | 0 | 48 | 0 | 74 | 13 | 24 | 12 | 14 | 2
